In PubChem BioAssay AID372 (MTDP, 2006) one finds inhibition data, which are given here for 92 compounds.

Out of some 100,000 compounds screened, about 770 (0.77%) were called active. The entries come from a sample that favours actives as a whole. Unmarked numbers belong to inactive results. No stated cut-off is given here; in the data, active means inhibition above about 50%; inactive means the rest.

This assay addresses Gag-Pol polyprotein (Human immunodeficiency virus type 1 group M subtype B (isolate HXB2)) (UniProt P04585). The experiment in a line: RNase H inhibition, HIV 1 Gag Pol polyprotein, FRET biochemical assay, screening (AID 372). The conditions noted are these: HIV-1 RT RNase H, FRET RNA/DNA substrate fluorescence; at 10 µM; stronger effect = higher value.
Take `Cc1cc(C)c2nc3s/c(=C\c4cccc([N+](=O)[O-])c4)c(=O)n3c2c1`: the inhibition (usually the change of the read-out against control, counted positive when it falls) is 10%.

Regarding `Cc1ccc(N[C@H]2OC[C@H](O)[C@H](O)[C@H]2O)cc1[N+](=O)[O-]`, the inhibition was 6%.

For the compound `CCOC(=O)C1=C(C)N(C)C(=O)NC1c1ccc2c(c1)OCO2` (configuration not stated), the inhibition was 7%.

Regarding `CSC1=C(C#N)C(c2ccc(Cl)cc2)C(C(C)=O)=C(C)N1` (configuration not stated), the inhibition was 2%.

`CN1C(=O)S/C(=C/c2ccc(OCc3ccccc3C#N)c(Br)c2)C1=O`: the inhibition is 39%.

Take `CC(=O)NC(c1ccccc1)C1C(=O)N(c2ccccc2)N=C1C` (configuration not stated): the inhibition is 4%.

For the compound `CSc1ccc(/C=C2\C(=O)NC(=O)N(c3ccc(Br)c(C)c3)C2=O)cc1`, the inhibition was 0%.

With `CCCCNCCCOc1cc(Cl)ccc1Cl`, the inhibition was 57% (active).

For `Cc1cc(=O)oc2cc(OCC(=O)c3ccc(Cl)cc3)ccc12`, the inhibition was 19%.

As for `Cc1ccc2nc(-c3ccc(NC(=S)NC(=O)c4ccccc4F)cc3)sc2c1`, the inhibition was 52% (active).

`O=C(N/N=C/c1cccc(Cl)c1Cl)c1ccc(Cl)c(Cl)c1`: the inhibition was 5%.

Consider `O=[N+]([O-])c1ccc(-c2ccco2)c(Cl)c1`, for which the inhibition was 14%.

For the compound `COC(=O)C1=C(C)N(c2ccccc2F)C(=O)/C1=C\c1ccccc1F`, the inhibition is 5%.

Turning to `Cc1ccccc1S(=O)(=O)N=C1C=CC(=O)C(Cl)=C1`, the inhibition was 11%.

With `CC1=NN(c2nc(-c3ccc(Cl)cc3)cs2)C(=O)/C1=C\c1ccc2c(c1)OCO2`, the inhibition is 57% (active).

`CC1(C)NC(=O)N(CC(O)CN(c2cccc([N+](=O)[O-])c2)S(=O)(=O)c2ccccc2)C1=O` (configuration not stated): the inhibition is 0%.

Take `O=C1/C(=C\c2ccc(O)cc2)SC(=S)N1c1ccc(F)cc1`: the inhibition is 37%.

`NC(=O)c1cccc2c1NC(C(=O)O)C1CC=CC21` (configuration not stated): the inhibition was 22%.

On to `Cc1cccc(NC(=O)Nc2ccc(-c3nc4ccccc4s3)cc2)c1`, for which the inhibition was 50% (active).

On to `COc1ccc(C(=O)Nc2ccc(Cc3ccncc3)cc2)cc1OC`, for which the inhibition was 6%.

Regarding `CC1=C(C#N)C(c2ccccc2C(F)(F)F)C2=C(CCCC2=O)N1` (configuration not stated), the inhibition was 12%.

As to `O=C1N=c2ccc(Br)cc2=C1c1sc(=O)n(-c2cccc(Cl)c2)c1S`, the inhibition was 50% (active).

Turning to `O=C(N/N=C/c1cc([N+](=O)[O-])ccc1Cl)c1ccc(O)c(O)c1`, the inhibition is 63% (active).

Take `O=C(Cc1ccc(Cl)cc1)Nc1cccc(-c2nc3cc(Cl)cc(Cl)c3o2)c1`: the inhibition is 2%.

On to `COc1ccc(OC)c(/C=C/C(=O)c2c(-c3ccccc3)c3cc(Br)ccc3[nH]c2=O)c1`, for which the inhibition was 37%.

As to `CCOc1ccc(CN2CCN(C(=O)c3cccs3)CC2)cc1`, the inhibition was 5%.

On to `Cc1ccc(S(=O)(=O)N(c2ccc(Br)cc2F)S(=O)(=O)c2ccc(C)cc2)cc1`, for which the inhibition was 16%.

In the case of `O=C(N/N=C/c1cccc(O)c1O)c1ccc(O)cc1`, the inhibition is 32%.

Consider `CC1=NN(c2ccccc2)C(=O)C1C(c1cccc([N+](=O)[O-])c1)C1C(=O)N(c2ccccc2)N=C1C` (configuration not stated), for which the inhibition is 12%.

For `O=C(CCCN1C(=O)/C(=C/c2ccccc2Cl)SC1=S)Nc1cccc(F)c1`, the inhibition is 14%.

On to `Cc1cc(/C=C2\C(=O)NC(=O)N(c3ccc(Br)cc3)C2=O)c(C)n1-c1cccnc1`, for which the inhibition is 2%.

Regarding `COc1cccc2c1NC(c1ccc(F)cc1)C1CC=CC21` (configuration not stated), the inhibition is 35%.

For the compound `CS(=O)(=O)N/N=C/c1ccc2c(c1)OCO2`, the inhibition is 0%.

Take `COc1ccc(/C=N/n2nnnc2N)cc1Br`: the inhibition was 30%.

Consider `O=C(/C=C/c1ccco1)Nc1ccc2oc(-c3ccccc3)nc2c1`, for which the inhibition was 15%.

Consider `Oc1ccc(/C=N/Nc2nncc(-c3ccccc3)n2)c(O)c1`, for which the inhibition is 23%.

Turning to `Cc1nnc(SCc2ccc(F)cc2)s1`, the inhibition was 0%.

For `CC(=O)c1cccc(NC(=O)c2ccc(-c3ccccc3[N+](=O)[O-])o2)c1`, the inhibition is 13%.

Turning to `COc1cc(C=C2C(=O)N(C)C(=O)N(C)C2=O)ccc1OCCOc1ccc(C)cc1`, the inhibition was 11%.

In the case of `O=C1NC(=Nc2cccc(Cl)c2Cl)S/C1=C\c1ccc(O)cc1`, the inhibition was 12%.

On to `COc1cccc(OC)c1C(=O)Nc1cc(C)ccn1`, for which the inhibition is 0%.

For the compound `COc1ccc(C)cc1NC(=O)C(=O)NCc1cccnc1`, the inhibition is 40%.

With `O=C1NC(=S)N(c2cccc(Br)c2)C(=O)/C1=C/c1cccn1-c1ccccc1`, the inhibition is 39%.

Consider `COC(=O)c1sccc1NS(=O)(=O)c1ccc(Cl)cc1`, for which the inhibition was 70% (active).

Take `O=C(O)Cn1cc(/C=C2/C(=O)NC(=O)N(c3ccccc3F)C2=O)c2ccccc21`: the inhibition was 10%.

Regarding `O=C(O)CCCCCN1C(=O)C(=O)/C(=C(/O)c2ccc(Cl)cc2)C1c1ccccc1` (configuration not stated), the inhibition was 13%.

As for `O=C1c2ccc(Oc3ccc([N+](=O)[O-])cc3)cc2C(=O)N1c1nc2ccccc2s1`, the inhibition is 11%.

As for `CCOC(=O)C1=C(C)N=c2s/c(=C\c3ccc(-c4ccc(Cl)cc4[N+](=O)[O-])o3)c(=O)n2C1c1ccc(OC)cc1` (configuration not stated), the inhibition was 43%.

On to `COc1ccc(/C=C(\C#N)c2ccc(Cl)cc2)cc1OC`, for which the inhibition was 20%.

Turning to `Cc1ccc(NC(=S)NC(=O)c2ccccc2F)cc1C`, the inhibition was 15%.

As to `C#CCSc1nc(C)cc(C)c1C#N`, the inhibition was 13%.

Regarding `COC(=O)c1ccccc1NC(=O)COc1ccc(Cl)cc1C`, the inhibition was 4%.

For the compound `Oc1ccc(/C=N/Nc2nncc(-c3ccccc3)n2)cc1`, the inhibition was 5%.

Turning to `CCn1c2ccccc2c2cc(CN3CCC(C)CC3)ccc21`, the inhibition is 7%.

Turning to `CCN(CC)S(=O)(=O)c1cc(-c2nnc(-c3ccc(C)cc3)o2)ccc1C`, the inhibition was 3%.

Take `Cc1cccc(N2C(=O)NC(=O)/C(=C\c3cccn3-c3ccccc3)C2=O)c1`: the inhibition is 22%.

As to `C=CCn1cc(/C=c2\sc3n(c2=O)C(c2ccc(OC)cc2)C(C(=O)OCC)=C(C)N=3)c2ccccc21` (configuration not stated), the inhibition was 15%.

`Cc1ccc(C)c(N(CC(=O)Nc2c(C)n(C)n(-c3ccccc3)c2=O)S(=O)(=O)c2ccccc2)c1`: the inhibition was 3%.

Regarding `O=C(O)c1ccc(/C=N/Nc2ccc([N+](=O)[O-])cc2)cc1`, the inhibition is 10%.

Regarding `CCc1ccc(N2C(=O)/C(=C/c3ccc(I)o3)C(=O)NC2=S)cc1`, the inhibition was 97% (active).

For `CC(/C=C(\NC(=O)c1ccccc1)C(=O)N/N=C/c1cccc([N+](=O)[O-])c1)=C\c1ccccc1`, the inhibition is 6%.

With `CC(C)(C)N1C(=O)c2ccc(C(=O)c3ccc(C(=O)O)cc3)cc2C1=O`, the inhibition is 0%.

Regarding `O=C(CCN1C(=O)/C(=C/c2ccc(Cl)cc2)SC1=S)Nc1nccs1`, the inhibition was 10%.

On to `O=C(CCc1ccccc1)Nc1cc(C(=O)O)cc(C(=O)O)c1`, for which the inhibition is 36%.

On to `COc1ccccc1C1NC(=O)NC(C)=C1C(=O)OC(C)C` (configuration not stated), for which the inhibition was 8%.

`Clc1ccc(CN2CCN(/N=C/c3ccc(-c4ccccc4)cc3)CC2)cc1`: the inhibition was 8%.

With `Cc1nc2ccccn2c1C(=O)N/N=C\c1ccccc1[N+](=O)[O-]`, the inhibition was 9%.

Regarding `O=C(Nc1cnc2ccccc2c1)C1COc2ccccc2O1` (configuration not stated), the inhibition was 3%.

In the case of `COc1ccc(/C=N/N(C)c2cc(C)nc(-c3ccccc3O)n2)cc1OC`, the inhibition was 18%.

For the compound `O=C(NC(=S)Nc1ccc(O)c(-c2nc3ccccc3o2)c1)c1ccc([N+](=O)[O-])cc1`, the inhibition is 9%.

`COc1ccc(N2C(=O)/C(=C\c3cc(OC)ccc3O)SC2=S)cc1`: the inhibition is 22%.

With `O=c1[nH]n(-c2ccccc2)c(O)c1/C=C1\C=Nc2ccccc21`, the inhibition is 10%.

For the compound `COc1cc(/C=C2\SC(=S)NC2=O)ccc1OS(=O)(=O)c1ccc(C)cc1`, the inhibition was 24%.

As for `Oc1cccc(/C=N/Nc2nc(-c3ccc(Br)cc3)cs2)c1`, the inhibition was 16%.

Consider `O=C1NC(=S)N(c2ccc(Cl)cc2)C(=O)/C1=C/c1ccc(-c2ccc(F)cc2)o1`, for which the inhibition was 25%.

As to `Cc1ccc(C(=O)Nc2cc(C)cc(C)c2)cc1`, the inhibition was 0%.

Take `CCOC(=O)c1c[nH]c2ccc(Cl)cc2c1=O`: the inhibition is 14%.

`Cc1ccc(-n2nc3cc(C)c(NC(=O)c4cc(Cl)ccc4Cl)cc3n2)cc1`: the inhibition is 5%.

As for `CCC1CCc2c(sc(NC(=O)c3cc([N+](=O)[O-])ccc3Cl)c2C(N)=O)C1` (configuration not stated), the inhibition was 14%.

As for `O=C(Cn1cc(/C=C2/C(=O)NC(=O)N(c3cccc(F)c3)C2=O)c2ccccc21)Nc1ccccc1`, the inhibition was 46%.

Take `CCOC(=O)C1=C(C)N=c2s/c(=C\c3ccc(OCc4cccc5ccccc45)c(OC)c3)c(=O)n2C1c1ccc(OC)c(OC)c1` (configuration not stated): the inhibition was 55% (active).

As to `Cc1ccc(S(=O)(=O)N/N=C/c2ccc(C(=O)O)cc2)cc1`, the inhibition is 0%.

`COc1ccc(C(=O)Nc2ccc(-c3nc4cc(C)ccc4o3)cc2)cc1Br`: the inhibition is 23%.

For `O=[N+]([O-])c1ccc(N/N=C/c2ccc(Cl)c([N+](=O)[O-])c2)cc1`, the inhibition is 8%.

Regarding `N#CC1=C(N)OC2=C(C(=O)CC(c3ccccc3)C2)C1c1cccc(F)c1` (configuration not stated), the inhibition was 11%.

Consider `Cc1cc(C(=O)Nc2cc(-c3nc4ccccc4s3)ccc2Cl)ccc1[N+](=O)[O-]`, for which the inhibition is 52% (active).

With `COC(=O)c1cc(C(=O)N2CCC(C(=O)OC)CC2)cc([N+](=O)[O-])c1`, the inhibition was 7%.

Turning to `CN(C)c1ccc(/C=C(\C#N)c2nc(-c3ccc4c(c3)OCO4)cs2)cc1`, the inhibition was 16%.

With `COc1ccc(OC)c(NC(=O)CN(c2ccc(C(C)C)cc2)S(=O)(=O)c2ccccc2)c1`, the inhibition was 8%.

Regarding `CCOc1ccc(NC(=O)CC2S/C(=N\N=C(/C)c3ccc(F)cc3)NC2=O)cc1` (configuration not stated), the inhibition was 6%.

In the case of `O=C(NNc1ccc([N+](=O)[O-])cc1)c1ccc([N+](=O)[O-])cc1`, the inhibition was 5%.

For `Cc1cc(Br)ccc1N1C(=O)/C(=C/c2cccs2)C(=O)NC1=S`, the inhibition was 16%.
